# Assay results: PubChem BioAssay (NCI)
# The panel holds about 83,000 compounds, 20% with a hit somewhere; the sample as a whole holds those more often.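 Percent growth is the endpoint: 0 to 100 indicates growth inhibition (40 means 60% inhibition), 0 means no net growth, and negative values indicate cell death.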 Values without a mark were called inactive. Activity calls are given as the source filed them. The calls were made as follows: active = growth percent below 10; inactive = the rest.
# Key:
# Assay in all cases: NCI-60 one-dose screen, 48 h (100 = growth as untreated, 0 = no growth, -100 = all killed)
# Conditions in all cases: 10 µM unless noted
# NCI-H23 lung = system: NCI-H23 lung
# NCI-H226 lung = system: NCI-H226 lung
# NCI-H322M lung = system: NCI-H322M lung
# HOP-62 NSCLC = system: HOP-62 NSCLC
# HOP-92 NSCLC = system: HOP-92 NSCLC
# NCI-H522 lung = system: NCI-H522 lung
# A549/ATCC NSCLC = system: A549/ATCC NSCLC
# 786-0 renal = system: 786-0 renal
# COLO 205 colon = system: COLO 205 colon
# NCI-H460 lung = system: NCI-H460 lung
SMILES,growth (NCI-H23 lung) [%],growth (NCI-H226 lung) [%],growth (NCI-H322M lung) [%],growth (HOP-62 NSCLC) [%],growth (HOP-92 NSCLC),growth (NCI-H522 lung),growth (A549/ATCC NSCLC) [%],growth (786-0 renal) [%],growth (COLO 205 colon),growth (NCI-H460 lung) [%]
O=C(/C=C/c1ccccc1)Nc1ncc(Cc2ccccc2)s1,24.8,60.3,31.4,13.7,85.7%,-4.58% (active),22.1,24.5,8.42% (active),–
Clc1nn2c(Cn3cnc4c(NCc5ccccc5)ncnc43)nnc2c2ccccc12,53.6,42.5,21,37.9,5.22% (active),43.7%,40,40,35.1%,–
COc1cccc2c(N=NC(=O)c3ccc(S(N)(=O)=O)cc3)c(O)[nH]c12,99.4,95.8,99.7,102,118%,87.1%,95.5,95.6,109%,–
Cc1ccc(-c2nc(C#N)c(S(=O)(=O)NCCO)o2)cc1,82.3,86.6,92,90.4,66.1%,-4.75% (active),90,61.3,43.1%,–
COCCCOc1cc(C[C@@H](C[C@H](N)[C@@H](O)C[C@H](C(=O)NCC(C)(C)C(N)=O)C(C)C)C(C)C)ccc1OC,99.4,102,114,114,84.5%,101%,103,103,112%,–
COc1cccc(OC)c1Oc1c(-c2nc3ccccc3s2)c(C)nn1-c1ccccc1,74.4,79.9,65.6,70.4,62.2%,68.3%,67.4,91.4,98.4%,–
C(/C=C/c1ccccc1)=Nc1ccc(CCc2ccc(N=C/C=C/c3ccccc3)cc2)cc1,85.2,95.9,97.6,98.2,107%,76.6%,104,106,101%,–
Cn1c(O)c(C(/C=C/c2ccccc2)=Nc2ccccc2N)c(=O)n(C)c1=O,94.2,97.9,105,105,82.4%,90.3%,103,103,95%,–
CCCNc1nc2ccccc2c2c(=O)c3cccc(Cl)c3sc12,74.1,84.9,89.6,88.3,89.5%,82.3%,94,110,94.7%,–
O=C(Nc1ccccc1)c1sc(-c2ccccc2)cc1O,83.3,94.9,96.9,–,77%,85.3%,111,101,113%,92.5
C/C(C=O)=C\c1ccc2c(c1)OCO2,102,85.2,135,–,104%,99.9%,105,107,118%,118
O=C1OCC2=C1C(c1cccc(C(F)(F)F)c1)c1cc3c(cc1N2CCO)OCO3 (stereo not drawn),29.5,66,42.4,–,51.4%,16.1%,28.9,28.5,-2.39% (active),13
